Laboratory results taken from PubChem BioAssay (Tox21).
Records with an inconclusive call do not appear. Activity calls are given as the source filed them. Unless noted, the call rests on the fitted dose curve.

Experiments:
[1] = qHTS assay to identify small molecule antagonists of the estrogen related receptor signaling pathway with the pleiotropic PPARgamma coactivator (PGC) from Tox21 10K library - cell viability counter screen (AID 1224840; active means well fitted cell-killing curve with a large enough effect in the repeat runs, not every such curve was filed as active; further: nearly all actives have a fitted effect of over 40% in size)
Summary of the method: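 PGC/ERR cells, 2,000/well; 6 h pre-incubation 37 C/5% CO2; cpd in DMSO via pin tool; 17.5 h 37 C; CellTiter-Fluor, 30 min; fluorescence.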

[2] = biological target: Thyrotropin receptor (Homo sapiens) (UniProt P16473); assay: qHTS assay to identify small molecule agonists of the thyroid stimulating hormone receptor (TSHR) signaling pathway (AID 1224843); further: nearly all actives have a fitted effect of over 45% in size
Summary of the method: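 Screening of the Tox21 10K collection used HEK293 cells engineered with TSHR at 800 cells per well. After a 30-min room-temperature compound exposure, HTRF cAMP reagents were added and fluorescence recorded 1 h later.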

[3] = qHTS assay to identify small molecule agonists of the hypoxia (HIF-1) signaling pathway - cell viability counter screen (AID 1224844); further: nearly all actives have a fitted effect of over 50% in size
Summary of the method: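 ME-180 HRE-bla cells, 2,000/well, 0.5% dialyzed FBS; 5 hr settle, 17 hr compound at 37C/5% CO2; CCF4-AM reporter read first, then CellTiter-Glo luminescence after 30 min RT.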

[4] = qHTS assay to identify small molecule agonists of H2AX (AID 1224845; active means well fitted activation curve with a large enough effect in the signal ratio in the repeat runs, not every such curve was filed as active; the % refers to the signal ratio)
Summary of the method: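 Phospho-H2AX Ser139 measured by HTRF (ex 320 nm; em 665 and 620 nm) after 24 hr antibody incubation. Compounds, 15 concentrations, 0.76% DMSO, were applied to CHO-K1 cells for 3hr at 37C before lysis.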

[5] = qHTS assay to identify small molecule agonists of the hypoxia (HIF-1) signaling pathway (AID 1224846; active means well fitted activation curve with a large enough effect in the signal ratio in the repeat runs, not every such curve was filed as active; the % refers to the signal ratio)
Summary of the method: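 Cell line: CellSensor HRE-bla ME-180; 2,000 cells/well; 0.5% dialyzed FBS; 5 h preincubation; DMSO compound pin transfer; 17 h, 37C, 5% CO2; CCF4-AM added; bla FRET signal scored for activation.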

[6] = qHTS assay to identify small molecule agonists of H2AX - cell viability counter screen (AID 1224847);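 further: wild-type CHO-K1 cells; top concentration of the series differs between compounds; nearly all actives have a fitted effect of over 30% in size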
Summary of the method: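 For this counter screen, overnight-attached CHO-K1 cells received test compounds (15 concentrations, 0.76% DMSO final); 3 hr later at 37C, CellTiter-Glo reagent was added and luminescence recorded after 30 min at room temperature.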
On the % scale 0 is the no-effect control and ±100 the full control effect.

Chain of Thyrotropin receptor (Homo sapiens) (P16473 whole entry, looked up): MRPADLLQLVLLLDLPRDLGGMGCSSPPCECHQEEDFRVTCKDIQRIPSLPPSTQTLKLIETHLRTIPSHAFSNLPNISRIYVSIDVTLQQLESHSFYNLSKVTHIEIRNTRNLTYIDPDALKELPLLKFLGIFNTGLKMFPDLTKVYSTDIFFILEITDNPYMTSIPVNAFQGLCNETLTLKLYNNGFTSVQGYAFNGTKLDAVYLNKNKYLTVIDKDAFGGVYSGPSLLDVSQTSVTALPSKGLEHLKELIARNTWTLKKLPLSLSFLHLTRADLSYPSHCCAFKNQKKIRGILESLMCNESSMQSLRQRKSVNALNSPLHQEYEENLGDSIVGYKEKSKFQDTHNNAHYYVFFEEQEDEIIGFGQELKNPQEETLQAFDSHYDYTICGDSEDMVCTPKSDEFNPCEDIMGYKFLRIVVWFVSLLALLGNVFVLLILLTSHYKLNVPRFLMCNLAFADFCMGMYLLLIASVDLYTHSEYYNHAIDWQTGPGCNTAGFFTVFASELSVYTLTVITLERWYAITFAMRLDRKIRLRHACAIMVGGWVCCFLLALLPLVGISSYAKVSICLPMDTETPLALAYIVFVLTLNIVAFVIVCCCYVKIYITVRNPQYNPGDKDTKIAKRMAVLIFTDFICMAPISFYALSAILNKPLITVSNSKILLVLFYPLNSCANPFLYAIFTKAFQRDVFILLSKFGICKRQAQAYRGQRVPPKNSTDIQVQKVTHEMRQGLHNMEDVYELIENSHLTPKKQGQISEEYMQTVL

COC(=O)CCC(=O)O
inactive: outcome [1] | outcome [2] | outcome [3] | outcome [4] | outcome [5] | Potency [6]

O=C1OC(=O)c2cc(Oc3ccc4c(c3)C(=O)OC4=O)ccc21
inactive: outcome [1] | outcome [2] | outcome [3] | outcome [4] | outcome [5] | Potency [6]

CCCCCC1Nc2cc(C(F)(F)F)c(S(N)(=O)=O)cc2S(=O)(=O)N1 (centres undefined)
inactive: outcome [1] | outcome [2] | outcome [3] | outcome [4] | outcome [5] | Potency [6]

CCOC(=O)C(C)(C)C
inactive: outcome [1] | outcome [2] | outcome [3] | outcome [4] | outcome [5] | Potency [6]

Cc1cc(C)cc([N+](=O)[O-])c1
inactive: outcome [1] | outcome [2] | outcome [3] | outcome [4] | outcome [5] | Potency [6]

O=C(c1ccc2c(c1)C(=O)OC2=O)c1ccc2c(c1)C(=O)OC2=O
inactive: outcome [1] | outcome [2] | outcome [3] | outcome [4] | outcome [5] | Potency [6]

Nc1cc(S(=O)(=O)O)ccc1S(=O)(=O)O
inactive: outcome [1] | outcome [2] | outcome [3] | outcome [4] | outcome [5] | Potency [6]

COc1ccc(OC)c(NC(=O)CC(C)=O)c1
inactive: outcome [1] | outcome [2] | outcome [3] | outcome [4] | outcome [5] | Potency [6]

CCCCC(=O)N(C)C
inactive: outcome [1] | outcome [2] | outcome [3] | outcome [4] | outcome [5] | Potency [6]

CNC(=O)NC
inactive: outcome [1] | outcome [2] | outcome [3] | outcome [4] | outcome [5] | Potency [6]

O=c1[nH]c(=O)c2[nH]c(=O)[nH]c2[nH]1
inactive: viability change, negative = cytotoxic [1] -2.62% [at 8.39 µM] | activation [2] 0.91% [at 8.39 µM] | activity change, negative = cytotoxicity [3] 3.89% [at 6.97 µM] | activation (H2AX phosphorylation) [4] 0.259% [at 14 µM] | activity change, negative = cytotoxicity [6] -1.7% [at 14 µM]

CCCCCCCCCCCCOC(C)=O
inactive: outcome [1] | outcome [2] | outcome [3] | outcome [4] | Potency [6]

COC(/C=C(\C)CCC=C(C)C)OC
inactive: outcome [1] | outcome [2] | outcome [3] | outcome [4] | Potency [6]

Cc1ccc(C(=O)C(=O)O)cc1C
inactive: outcome [1] | outcome [3] | outcome [4] | outcome [5] | Potency [6]

CC(=O)N(CC(O)CO)c1c(I)c(C(=O)NCC(O)CO)c(I)c(C(=O)NCC(O)CO)c1I (centres undefined)
inactive: outcome [1] | outcome [3] | outcome [4] | outcome [5] | Potency [6]

C=CCOCC(O)CCl (centres undefined)
inactive: outcome [1] | outcome [3] | outcome [4] | outcome [5] | Potency [6]

CC(C)CCO
inactive: outcome [1] | outcome [2] | outcome [4] | Potency [6]

CCCO
inactive: outcome [1] | outcome [3] | outcome [4] | outcome [5] | Potency [6]

CCCCCCCC[Si](OCC)(OCC)OCC
inactive: outcome [1] | outcome [3] | outcome [4] | outcome [5] | Potency [6]

COCC(=O)Nc1c(I)c(C(=O)NCC(O)CO)c(I)c(C(=O)N(C)CC(O)CO)c1I (centres undefined)
inactive: outcome [1] | outcome [2] | outcome [3] | outcome [4] | Potency [6]

CCC(O)C(C)(C)C (centres undefined)
inactive: outcome [1] | outcome [2] | outcome [3] | outcome [4] | Potency [6]

OC(CCN1CCCCC1)(c1ccccc1)c1ccccc1
inactive: outcome [1] | outcome [3] | outcome [4] | Potency [6]

C[C@H]1O[C@H](O[C@H]2[C@H](O)[C@@H](O)[C@@H](O[C@H]3[C@H](O)[C@@H](O)[C@H](O)O[C@@H]3CO)O[C@@H]2CO)[C@H](O)[C@@H](O)[C@@H]1N[C@H]1C=C(CO)[C@@H](O)[C@H](O)[C@H]1O
inactive: outcome [1] | outcome [3] | outcome [4] | Potency [6]

c1ccc(CNc2ncnc3nc[nH]c23)cc1
inactive: outcome [1] | outcome [2] | outcome [3] | outcome [4] | Potency [6]

CCC(CO)CO
inactive: outcome [1] | outcome [3] | outcome [4] | outcome [5]

Nc1ccc(S(=O)(=O)NC(=O)c2ccccc2)cc1
inactive: outcome [1] | outcome [2] | outcome [3] | Potency [6]

Cc1cc(O)c2c(c1)C(=O)c1cccc(O)c1C2=O
inactive: outcome [1] | outcome [3] | outcome [4] | outcome [5] | Potency [6]

COc1cc2c3cc1Oc1cc(ccc1O)C[C@@H]1c4c(cc(OC)c(O)c4Oc4ccc(cc4)C[C@@H]3N(C)CC2)CC[N+]1(C)C
inactive: outcome [1] | outcome [2] | outcome [3] | outcome [4] | Potency [6]

CC(C)=CC(C)(C)C
inactive: outcome [1] | outcome [2] | outcome [3] | outcome [4] | Potency [6]

COCCOCCOCCOC
inactive: outcome [1] | outcome [3] | outcome [4] | outcome [5] | Potency [6]

O=C(Nc1cccc(C2=NCCN2)c1)Nc1cccc(C2=NCCN2)c1
inactive: viability change, negative = cytotoxic [1] 0.87% [at 19 µM] | activity change, negative = cytotoxicity [3] 3.42% [at 15.8 µM] | activation (H2AX phosphorylation) [4] 0.307% [at 31.6 µM] | activation [5] -0.385% [at 15.8 µM] | activity change, negative = cytotoxicity [6] 4.49% [at 31.6 µM]

CCOC(=O)CC#N
inactive: outcome [1] | outcome [2] | outcome [3] | outcome [4] | Potency [6]

Cc1oc(=O)oc1CN1CCN(c2cc3c(cc2F)c(=O)c(C(=O)O)c2n3C(C)S2)CC1 (centres undefined)
inactive: outcome [1] | outcome [2] | outcome [3] | outcome [4] | Potency [6]

CC(C)COC(=O)CCCCC(=O)OCC(C)C
inactive: outcome [1] | outcome [3] | outcome [4] | outcome [5] | Potency [6]

CC(C)CCCC(C)CC=O (centres undefined)
inactive: outcome [1] | outcome [3] | outcome [4] | outcome [5] | Potency [6]

Nc1cc(C(=O)O)ccc1Cl
inactive: outcome [1] | outcome [2] | outcome [3] | outcome [4] | Potency [6]

CCN(CCC#N)c1ccccc1
inactive: outcome [1] | outcome [2] | outcome [3] | outcome [4] | Potency [6]

CCCCC(CC)C(=O)OC(C)C (centres undefined)
inactive: outcome [1] | outcome [3] | outcome [4] | outcome [5] | Potency [6]

NCCc1ccn[nH]1
inactive: outcome [1] | outcome [2] | outcome [3] | outcome [4] | Potency [6]

C=C[C@@H](C)CCC=C(C)C
inactive: outcome [1] | outcome [2] | outcome [3] | outcome [4] | Potency [6]

CO[Si](CCCS)(OC)OC
inactive: outcome [1] | outcome [2] | outcome [3] | outcome [4] | Potency [6]

CC(C)c1ccccc1O
inactive: outcome [1] | outcome [3] | outcome [4] | outcome [5] | Potency [6]

CNC(=O)C(c1ccccc1)c1ccccc1
inactive: outcome [1] | outcome [2] | outcome [3] | outcome [4] | Potency [6]

CCOC(=O)CC(CC(=O)OCC)(OC(C)=O)C(=O)OCC
inactive: outcome [1] | outcome [3] | outcome [4] | outcome [5] | Potency [6]

CCC(C)N (centres undefined)
inactive: outcome [1] | outcome [3] | outcome [4] | outcome [5] | Potency [6]

O=C(O)c1ccccc1C(=O)OCc1ccccc1
inactive: outcome [1] | outcome [3] | outcome [4] | outcome [5] | Potency [6]

Nc1ccc(/C=C/c2ccc(N)cc2S(=O)(=O)O)c(S(=O)(=O)O)c1
inactive: viability change, negative = cytotoxic [1] 2.38% [at 0.349 µM] | activity change, negative = cytotoxicity [3] -0.74% [at 0.29 µM] | activation (H2AX phosphorylation) [4] -0.0976% [at 0.582 µM] | activity change, negative = cytotoxicity [6] 3.7% [at 0.582 µM]

CCN(CC)C(=O)C1CN2CCc3cc(OC)c(OC)cc3C2CC1OC(C)=O (centres undefined)
inactive: outcome [1] | outcome [2] | outcome [3] | outcome [4] | Potency [6]
